Experimental data taken from PubChem BioAssay AID2314 (National Center for Advancing Translational Sciences (NCATS), 2010).
In all, about 300,000 compounds went through this assay and about 37,000 (12%) were called active. Many of the other results were omitted from the sample, so actives are more common in it than they were. Values without a mark were called inactive. No stated cut-off is given here; in the data, active means max response mostly above about 13% (no sharp cut-off); inactive means mostly below about 14%.

Experiment: Cycloheximide Counterscreen for Small Molecule Inhibitors of Shiga Toxin; further: read at 38.3 µM for the half of the compounds with a filed dose; 0% is about no effect
Details: cell reporter, cycloheximide protein synthesis inhibition counterscreen; hits give high values
In the case of CNC(=O)c1sc(NCc2ccccc2OC)nc1C, the max response is reported as -3.72%. Work on COc1ccc(CNC(=O)CSc2n[nH]c(N)n2)cc1OC yielded a max response of -3.7%. CC(NC(=O)C(=O)Nc1nccs1)c1ccccc1 (centres undefined) gave a max response of -0.875%. For CCNc1nc(Oc2ccc(C(=O)OC)cc2)nc(N2CCOCC2)n1, the max response was -3.34%. O=C(c1c(F)cccc1Cl)N1CCN(c2ccccn2)CC1 showed a max response of -8.36%. Molecule CN(C)C(CNC(=O)c1cccc(C#N)c1)c1ccco1 (centres undefined) has a max response of 8.17%. In the case of Fc1ccc(CNCc2ccc(Br)cc2)cc1, the max response is reported as 2.17%. In the case of Cc1ccc(C(=O)NC23CC4CC(CC(C4)C2)C3)c(Cl)c1, the max response is reported as 11.3%. COc1ccc(C)cc1-n1nnnc1SCc1nc2ccccc2c(=O)[nH]1 showed a max response of 10.3%. Work on CC1CCN(CCC(=O)Nc2ccccc2)CC1 yielded a max response of 1.18%. Work on CC(=O)c1ccc(S(=O)(=O)NCc2nnnn2-c2ccccc2)cc1 yielded a max response of -4.62%. With CSc1c(SCc2ccccc2)cnn(Cc2ccccc2)c1=O the max response was 5.89%. O=C(CCCN1CCc2[nH]c3ccc(F)cc3c2C1)c1ccc(F)cc1 gave a max response of -1.91%. With CC(CN1CCOCC1)OC(=O)c1ccc(C(C)(C)C)cc1 (centres undefined) the max response was 16.4% (active). CCOC(=O)C1(CC2CCCCO2)CCN(Cc2nc(-c3cccs3)oc2C)CC1 (centres undefined) showed a max response of -1.4%. For COc1ccc(S(=O)(=O)N(CC(=O)N/N=C/c2ccc(C(=O)O)cc2)Cc2ccccc2)cc1OC, the max response was -6.63%. O=C(/C=C/c1ccccc1[N+](=O)[O-])NCC1CCCO1 (centres undefined) showed a max response of 10.2%. With Cc1nc2sccn2c(=O)c1S(=O)(=O)NCCc1ccccc1 the max response was -3.53%. Molecule COc1ccc(OCCCC(=O)NCCc2ccccc2)cc1 has a max response of -2.28%. Work on Cc1cccc(-n2c(=O)c3c(C)c(C)sc3n(CC(N)=O)c2=O)c1 yielded a max response of -0.167%. With O=C(CSC1=NCCS1)Nc1nc(-c2ccccc2)cs1 the max response was 35.3% (active). For COc1ccc(C2CC(c3ccc([N+](=O)[O-])cc3)=NN2C(C)=O)cc1 (centres undefined), the max response was 24.5% (active). In the case of NS(=O)(=O)c1ccc2nc(NC(=O)C3=COCCO3)sc2c1, the max response is reported as 31% (active). COc1cccc2c(N/N=C/c3ccco3)cc(C)nc12 gave a max response of 18.9%. CNC(=O)C(=O)N/N=C/c1ccccn1 showed a max response of 6.76%. In the case of CCn1c(SCC(=O)c2ccc3ccccc3c2)nnc1-c1cccs1, the max response is reported as -2.54%. O=C(NNS(=O)(=O)c1ccc(F)cc1)C1CCCCC1 showed a max response of -1.22%. For Cc1ccc(NC(=O)NC(=O)c2ccccc2)cc1F, the max response was 25.9% (active). In the case of O=C(Nc1cccc2ccccc12)c1onc2c1CCCC2, the max response is reported as 43.2% (active). Work on CCOc1cc(N2CCOCC2)c(OCC)cc1NC(=O)c1ccc(C)s1 yielded a max response of -4.86%. Cc1ccc2c(C)c(C(=O)N(C)CCC3CCCCO3)oc2c1C (centres undefined) showed a max response of 17.8%. Work on OC(COCC1COc2ccccc2O1)CN1CCN(c2ccc(F)cc2)CC1 (centres undefined) yielded a max response of -1.11%. With O=C(CCn1nnnc1CN1CCOCC1)N1CCC(c2ccccc2Cl)C1 (centres undefined) the max response was -3.06%. With Cc1cccc(NC(=O)Nc2ccc3c(c2)OCO3)n1 the max response was 45.7% (active). Work on Cc1ccc(OCC(=O)Nc2ccccc2C(=O)NC2CC2)cc1C yielded a max response of -1.62%. In the case of CCN1CCN(CCNC(=O)c2ccc3c(c2)NC(=O)/C(=C\c2ccc(OC)c(OC)c2)S3)CC1, the max response is reported as 1.31%. In the case of O=c1[nH]cccc1-c1nc2ccccc2n1Cc1ccc(Cl)cc1, the max response is reported as -10.6%. With O=C(COC(=O)c1c2c(nc3ccccc13)CCCC2)c1ccc(Br)s1 the max response was 25% (active). Work on Cc1cc(C)c2nc(N3CCC(C(=O)NCCN4CCOCC4)CC3)sc2c1 yielded a max response of -2.32%. With CCc1ccc(C(=O)NC(=S)Nc2ccccc2N2CCOCC2)cc1 the max response was 12.1%. Work on O=C(NCc1cccs1)c1ccc(CS(=O)Cc2ccccc2Cl)o1 (centres undefined) yielded a max response of -1.19%. In the case of O=C1N/C(=C/c2cccn2-c2ccccc2)C(=O)N1c1cccc(Cl)c1, the max response is reported as 34.8% (active). For Cc1nn(-c2ccccc2)c(C)c1NC(=O)COc1ccc(Cl)cc1Cl, the max response was -1.6%. For Cc1cc(OCC(=O)Nc2c(C)n(C)n(-c3ccccc3)c2=O)ccc1[N+](=O)[O-], the max response was 1.26%. CCOc1ccccc1-c1cc(C(=O)N/N=C(\C)c2cccnc2)c2ccccc2n1 showed a max response of -1.08%. In the case of CCOC(=O)C1=C(O)/C(=C/c2cc(C)n(-c3ccccc3)c2C)N=C1C, the max response is reported as 10.2% (active). Work on Nc1nc(NCC2CCCO2)nc(Nc2ccccc2F)c1[N+](=O)[O-] (centres undefined) yielded a max response of -2.31%. Molecule O=C(Nc1nccs1)c1cc(S(=O)(=O)N2CCOCC2)c(Cl)cc1Cl has a max response of -3.9%. With O=C(Nc1ccn(Cc2ccccc2F)n1)c1ccc(COc2ccc(Cl)cc2Cl)o1 the max response was 15.1% (active). Cc1ccc(OCC(=O)N2CCN(C(=O)c3cccnc3)CC2)cc1 showed a max response of -5.2%. For Cc1cc(Nc2ccc(N3CCOCC3)cc2)c2cccc(C)c2n1, the max response was -1.97%. In the case of COc1ccc(/C=C(/NC(=O)c2ccc(C)cc2)c2nc3ccccc3[nH]2)cc1OC, the max response is reported as -2.64%. In the case of COc1ccccc1NC(=O)C1CCN(C(=O)c2ccc(C(C)(C)C)cc2)CC1, the max response is reported as -1.21%. In the case of COc1ccc(CNc2nc3c(c(=O)[nH]c(=O)n3C)n2Cc2ccccc2)cc1, the max response is reported as 1.15%. Molecule Cc1cc2cc(CNC(=O)c3ccc(S(=O)(=O)N4CCOCC4)cc3)ccc2[nH]1 has a max response of -2.1%. With Cc1cccc(NC(=O)c2nc[nH]c2C(=O)NCC(=O)OCc2ccccc2)c1 the max response was 1.03%. CCOc1ccc(NC(=O)CN(C)CC(=O)Nc2cccc(Cl)c2C)cc1OCC gave a max response of -1.94%. Work on C=CCOc1nc2c(c(=O)n(C)c(=O)n2C)n1Cc1ccc(Cl)cc1Cl yielded a max response of -2.08%. O=C(Cc1ccc(S(=O)(=O)N2CCOCC2)s1)NCCC(c1ccccc1)c1ccccc1 showed a max response of -2.5%. CC(C)(C)c1ccc(Cn2nnc3c(=O)[nH]c(C4CCCN(C(=O)c5ccco5)C4)nc32)cc1 (centres undefined) gave a max response of 4.58%. With Nc1nnnn1/N=C/c1cccc(Br)c1 the max response was -1.37%. For CC(=O)c1cc(C#N)c(SCC(=O)C(C)(C)C)nc1C, the max response was 55.2% (active). For O=C1c2ccccc2C(=O)c2c1cccc2N1CCN(CCO)CC1, the max response was 28.2% (active). Cc1cccc(C)c1Nc1nnc(SCC(=O)Nc2sccc2C#N)s1 gave a max response of -1.09%.
